# Assay results taken from PubChem BioAssay.
# Activity calls are given as the source filed them. Unless noted, no rule for the calls is given here.
# Legend:
# [1] = compound effects on lung adenocarcinoma cell viability – A549, calcein-AM fluorescence, 48 h, basal, profiling panel (AID 1162); conditions: higher = more signal; also: test concentration not given here
# [2] = compound effects on differentiated 3T3-L1 adipocyte viability – cell-based, 3T3-L1 adipocytes, calcein-AM fluorescence, 48 h, basal, profiling panel (AID 1163); conditions: 3T3-L1 adipocytes viability, higher = more signal; also: test concentration not given here
# [3] = compound effects on hepatocellular carcinoma cell viability – HepG2, calcein-AM fluorescence, 48 h, basal, profiling panel (AID 1164); conditions: higher = more signal; also: test concentration not given here
# [4] = compound effects on multiple myeloma cell viability – MM1S, calcein-AM fluorescence, 48 h, basal, profiling panel (AID 1165); conditions: higher = more signal; also: test concentration not given here
# [5] = calcein-AM signal in unstimulated myeloma cells – cell-based, calcein-AM fluorescence, 48 h, PK04 Diversity Set, profiling panel (AID 1166); conditions: RPMI8226 myeloma viability, higher = more signal;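 also: cells grown under basal conditions without added stimulus; test concentration not given here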
# [6] = JC-1 mitochondrial signal, unstimulated HepG2 cells – cell-based, JC-1 fluorescence, 24 h, 100 nL compound, profiling panel (AID 1167); conditions: HepG2 mitochondrial potential, higher = more signal; also: test concentration not given here
# [7] = JC-1 mitochondrial signal, unstimulated adipocytes – cell-based, JC-1 fluorescence, 3T3-L1 adipocytes, 24 h, 100 nL compound, profiling panel (AID 1168); conditions: JC-1 mitochondrial fluorescence, higher = more signal, called active from +8 up or from −8 down; also: test concentration not given here
# [8] = JC-1 mitochondrial signal, unstimulated myeloma cells – cell-based, JC-1 fluorescence, RPMI8226, 24 h, 100 nL compound, profiling panel (AID 1169); conditions: JC-1 mitochondrial potential fluorescence, higher = more signal; also: test concentration not given here
# [9] = JC-1 mitochondrial signal, unstimulated MM1S myeloma – cell-based, JC-1 fluorescence, 24 h, 100 nL compound, profiling panel (AID 1170); conditions: MM1S mitochondrial potential, higher = more signal; also: test concentration not given here
# [10] = resazurin metabolic signal in A549 cells – cell-based, resazurin fluorescence, 24 h, PK04 Diversity Set, profiling panel (AID 1171); conditions: A549 viability, higher = more signal, called active from +8 up or from −8 down; also: test concentration not given here
# [11] = resazurin metabolic signal in HepG2 cells – cell-based, resazurin fluorescence, 24 h, PK04 Diversity Set, profiling panel (AID 1172); conditions: HepG2 viability, higher = more signal; also: test concentration not given here
# [12] = budding yeast growth changes without added modifier – OD600, strain BY4716, 24 h, basal condition, primary screen (AID 1173); conditions: S. cerevisiae BY4716 growth, OD600, 24 h; higher = more signal, called active from +8 up or from −8 down
# [13] = viability profiling in MM1S myeloma cells – cell-based, resazurin fluorescence, basal, 24 h, PK04 Diversity Set, profiling panel (AID 1174); conditions: higher = more signal, called active from +8 up or from −8 down; also: test concentration not given here
# [14] = molecular target: Dihydroorotate dehydrogenase (quinone), mitochondrial (Plasmodium falciparum (isolate 3D7)) (UniProt Q08210); assay: inhibition of P. falciparum DHODH – biochemical, C-terminal His tag, absorbance 600 nm, primary screen (AID 1175); conditions: PfDHODH enzyme, DCIP absorbance 600 nm; higher = more signal, called active from +8 up or from −8 down;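 also: recombinant parasite enzyme with a five histidine tag at its C terminus; test concentration not given here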
# [15] = inhibition of PAO1 biofilm formation – strain PAO1, LB-PBS medium, absorbance 600 nm, primary screen (AID 1176); also: test concentration not given here; conditions: P. aeruginosa PAO1 growth/biofilm, A600, 12 h; higher = more signal
# [16] = growth modulation of vineyard yeast isolate – strain RM11-1a, OD600, basal, 24 h, primary screen (AID 1177);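 also: cultures grown under basal conditions with no added stressor; test concentration not given here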; conditions: S. cerevisiae RM11-1a growth, OD600, 24 h; higher = more signal, called active from +8 up or from −8 down
# [17] = growth of efflux-deficient E. coli DRC39 – strain DRC39, OD650, 24 h, E. coli filamentation inducers, primary screen (AID 1178);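 also: growth measured as culture turbidity by optical density at 650 nm; test concentration not given here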; conditions: E. coli DRC39 acrAB, higher = more signal, called active from +8 up or from −8 down
# [18] = growth of efflux-deficient E. coli DRC39 – strain DRC39, OD650, 48 h, E. coli filamentation inducers, primary screen (AID 1179);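 also: screen aims at cell division blockers that make cells filament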; conditions: E. coli DRC39 delta-acrAB growth, higher = more signal, called active from +8 up or from −8 down
# [19] = viability profiling in RPMI8226 myeloma cells – cell-based, resazurin fluorescence, basal, 24 h, PK04 Diversity Set, profiling panel (AID 1180); conditions: higher = more signal;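 also: RPMI8826 multiple myeloma cell line at 5000 cells per well; test concentration not given here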
# [20] = molecular target: E3 ubiquitin-protein ligase XIAP (Homo sapiens) (UniProt P98170); assay: small molecules binding XIAP protein – biophysical, small-molecule microarray, fluorescence 635 nm, primary screen (AID 1181); conditions: higher = more signal;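 also: score merges 667 nm emission and signal to noise over triplicate slides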
# Sequence of E3 ubiquitin-protein ligase XIAP (Homo sapiens) (P98170 whole entry, looked up): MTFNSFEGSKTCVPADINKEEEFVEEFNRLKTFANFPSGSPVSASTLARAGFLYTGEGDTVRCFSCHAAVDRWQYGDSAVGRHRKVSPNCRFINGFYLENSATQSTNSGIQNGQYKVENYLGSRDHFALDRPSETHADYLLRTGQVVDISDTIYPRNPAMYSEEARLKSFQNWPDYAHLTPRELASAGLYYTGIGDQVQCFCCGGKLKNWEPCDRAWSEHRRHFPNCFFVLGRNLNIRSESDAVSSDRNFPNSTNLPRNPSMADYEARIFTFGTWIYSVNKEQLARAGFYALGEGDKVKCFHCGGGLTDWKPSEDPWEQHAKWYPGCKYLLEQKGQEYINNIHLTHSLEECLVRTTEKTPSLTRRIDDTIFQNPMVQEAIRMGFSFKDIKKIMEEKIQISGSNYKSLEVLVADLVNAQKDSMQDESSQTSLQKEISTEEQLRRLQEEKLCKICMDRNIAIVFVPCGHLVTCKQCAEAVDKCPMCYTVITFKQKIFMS
# Sequence of Dihydroorotate dehydrogenase (quinone), mitochondrial (Plasmodium falciparum (isolate 3D7)) (Q08210 whole entry, looked up): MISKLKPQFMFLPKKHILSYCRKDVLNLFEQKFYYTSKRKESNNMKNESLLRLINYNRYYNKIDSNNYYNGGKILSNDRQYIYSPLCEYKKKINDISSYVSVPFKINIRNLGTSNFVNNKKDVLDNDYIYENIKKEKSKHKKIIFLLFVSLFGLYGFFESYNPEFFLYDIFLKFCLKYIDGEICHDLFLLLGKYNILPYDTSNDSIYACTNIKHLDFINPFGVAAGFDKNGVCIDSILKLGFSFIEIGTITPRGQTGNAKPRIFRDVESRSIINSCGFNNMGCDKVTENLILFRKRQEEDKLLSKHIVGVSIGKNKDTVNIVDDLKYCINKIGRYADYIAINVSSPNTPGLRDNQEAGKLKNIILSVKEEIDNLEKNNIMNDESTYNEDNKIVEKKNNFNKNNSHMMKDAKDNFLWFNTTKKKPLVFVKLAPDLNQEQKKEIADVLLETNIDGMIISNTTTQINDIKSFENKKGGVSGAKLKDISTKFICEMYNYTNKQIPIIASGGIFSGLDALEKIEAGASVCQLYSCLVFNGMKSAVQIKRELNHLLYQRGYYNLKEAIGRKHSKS
SMILES,z-score [1],z-score [2],z-score [3],z-score [4],z-score [5],z-score [6],z-score [7],z-score [8],z-score [9],z-score [10],z-score [11],z-score [12],z-score [13],composite z-score [14],z-score [15],z-score [16],z-score [17],z-score [18],z-score [19],composite z-score [20]
CN(C)CCCCCCNC(=O)[C@H]1C[C@H]2C(=O)N[C@@H](CCCCN)C(=O)N2[C@H]1c1ccc(O)cc1,-0.466,0.71,0.266,-1.05,-0.0908,0.758,-0.935 (inactive),-0.773,0.237,0.283 (inactive),-0.807,0.293 (inactive),-0.249 (inactive),1.31 (inactive),0.808 (inactive),0.0384 (inactive),-0.108 (inactive),0.267 (inactive),0.263,2.64
O=C1OCC=C[C@H]2OC34C=CCN(c5ccc6ccccc6c5)C(=O)[C@H]3N(CCCO)C(=O)[C@@H]4[C@@H]12 (stereo not given in full),0.501,1.79,0.0068,-0.608,-0.691,-0.448,-0.517 (inactive),0.0183,-0.46,-1.09 (inactive),-0.364,-0.82 (inactive),-0.712 (inactive),-0.959 (inactive),-0.385 (inactive),-0.13 (inactive),-0.265 (inactive),-0.641 (inactive),-2.41,-0.181
Cc1ccc([C@H]2C(C(=O)O)=C[C@@H](C)N2S(=O)(=O)c2ccc(C)cc2)cc1,-0.464,0.644,-0.173,-1.35,-0.808,-1.15,-0.642 (inactive),-0.187,0.249,-0.16 (inactive),-0.534,-0.704 (inactive),-0.612 (inactive),-0.377 (inactive),-0.0322 (inactive),-0.211 (inactive),-0.654 (inactive),-0.444 (inactive),-1.52,0.254
O=C1OCCC=C[C@H]2OC34C=CCN(c5ccc6ccccc6c5)C(=O)[C@H]3N(CCCCCO)C(=O)[C@@H]4C12 (stereo not given in full),0.32,-0.691,1.84,1.35,0.0492,1.53,-0.279 (inactive),-0.0802,-0.0576,0.384 (inactive),1.32,-0.805 (inactive),0.835 (inactive),-0.556 (inactive),0.357 (inactive),-0.403 (inactive),1.61 (inactive),1.74 (inactive),1.28,-0.174
O=C1N(CCS(=O)(=O)c2ccccc2)c2ccccc2C[C@@]12COC(c1ccc(OCCCO)cc1)=N2,-0.683,0.294,-1.48,-2.06,-0.517,-2.09,0.7 (inactive),-1.06,-0.554,-0.455 (inactive),-0.73,1.3 (inactive),-0.756 (inactive),0.558 (inactive),0.603 (inactive),1.31 (inactive),-0.0526 (inactive),-0.726 (inactive),-0.816,0.262
C=C(C(=O)CC[C@H](OC(C)=O)c1ccc(OCCO)cc1)C(C)C,-0.809,-0.38,-1.22,-0.984,-1.73,-1.05,-0.00642 (inactive),0.364,0.19,-0.358 (inactive),0.163,-16.2 (active),0.192 (inactive),-8.01 (active),-1.21 (inactive),-21.4 (active),-0.135 (inactive),0.204 (inactive),-0.349,-0.177
CCOC(=O)C[C@H]1[C@H](OC(=O)c2ccccc2-c2ccccc2)[C@@H](NC(=O)Cc2ccc(OC)cc2)c2cc(OCCCO)ccc2N1C(=O)c1ccccc1,0.369,-0.8,0.41,-0.0609,0.0629,0.915,0.0962 (inactive),-0.0457,0.213,0.407 (inactive),-0.532,0.728 (inactive),-0.275 (inactive),0.542 (inactive),-0.0461 (inactive),0.799 (inactive),-0.672 (inactive),-0.79 (inactive),-0.155,0.123
COC(=O)c1ccc(C23CC2(C(NP(=O)(c2ccccc2)c2ccccc2)c2ccccc2)C3)cc1 (stereo not given),0.766,0.406,1.48,-2.06,-3.34,3.7,0.711 (inactive),-0.369,-1.45,-0.416 (inactive),-0.402,-1.17 (inactive),-0.941 (inactive),-1.13 (inactive),0.287 (inactive),-3.39 (inactive),-0.29 (inactive),-0.16 (inactive),-0.122,-0.126
